Bioassay records deposited in PubChem by several laboratories.
The list is not random: actives were taken first. Their share in the collection is about 2.1%.
Ba/F3 V617F tox: lowers viability of Ba/F3 cells expressing EpoR and JAK2V617F; ATP luminescence; inhibition, % at 5.6 µM; 220,000 tested, 1.1% active; AID 1446;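 active means inhibition above the campaign mean plus 3 SD over all tested compounds, cut at about 24% in these data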;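 further: cytokine-independent growth of Ba/F3 cells driven by EpoR plus mutant JAK2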
aSyn UTR inh: 5' untranslated region of α-synuclein, MLPCN primary screen; alpha-synuclein 5'UTR reporter, inhibitor activity; inhibition, % (tested at 7.5 µM); 300,000 tested, 0.82% active; AID 1813; in the data active means inhibition above about 60%;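 further: H4 neuroglioblastoma cells stably carrying SNCA 5'UTR luciferase fusion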
APP 5UTR inh: APP translation inhibition; SH-SY5Y APP 5'UTR-luciferase reporter, luminescence; inhibition, % at 2 µM; 190,000 tested, 0.82% active; AID 1285;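 active means inhibition above a set limit, derived from the sample mean plus 3 SD, cut at about 45% in these data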
BaF3 tox: reduces parental Ba/F3 cell viability, JAK2V617F counter-screen; CellTiter-Glo ATP luminescence; inhibition, % at 5.6 µM; 220,000 tested, 1.1% active;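 active means inhibition above a per-campaign cutoff, the mean inhibition of all tested compounds plus 3 SD, cut at about 27% in these data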
IEC-6 cytotox: IEC-6 cytotoxicity, counter-screen for KLF5 inhibitors; luminescence viability; inhibition, % at 5 µM; 290,000 tested, 0.78% active; AID 1825
KLF5 inh: inhibitors of KLF5 expression. DLD-1 KLF5 promoter-luciferase reporter, luminescence. inhibition, % at 5 µM. 290,000 tested, 0.23% active;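 active means inhibition above a per-plate limit of that plate's mean compound inhibition plus 3 SD, cut at about 60% in these data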;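 further: higher means less KLF5 promoter-driven luciferase light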
IEC-6 cytotox cf: IEC-6 cytotoxicity, confirmation assay; 1,900 tested, 63% active; inhibition, % at 5 µM; IEC-6 rat intestinal epithelial viability, luminescence; shares compounds with IEC-6 cytotox; AID 1907
Numbers stand for hits. Unless noted, no stated cut-off is given here; in the data, active means inhibition above about 22%; inactive means the rest.

What do the screens show for `CC(C)c1ccc(Nc2ncccc2C(=O)O)cc1`?
Ba/F3 V617F tox: inactive; aSyn UTR inh: inactive; APP 5UTR inh: inactive; BaF3 tox: inactive; IEC-6 cytotox: 58; KLF5 inh: inactive; IEC-6 cytotox cf: 26

How did Cc1ccc(Sc2ccc(NC(=O)CCl)cc2)cc1C do in these assays?
Ba/F3 V617F tox: inactive; aSyn UTR inh: inactive; APP 5UTR inh: inactive; BaF3 tox: inactive; IEC-6 cytotox: inactive; KLF5 inh: inactive

Results for C=CCn1c(SCC(=O)c2cccs2)nnc1-c1cccc(OC)c1 ?
Ba/F3 V617F tox: inactive; aSyn UTR inh: inactive; APP 5UTR inh: inactive; BaF3 tox: inactive; IEC-6 cytotox: inactive; KLF5 inh: inactive

Results for S=C(Nc1ccc(Cl)cc1)N1CCCCC1 ?
Ba/F3 V617F tox: inactive; aSyn UTR inh: inactive; APP 5UTR inh: inactive; BaF3 tox: inactive; IEC-6 cytotox: inactive; KLF5 inh: inactive

How did COc1ccc(C(=O)N/N=C\c2ccc(OC)c(COc3ccccc3Br)c2)c(OC)c1 do in these assays?
aSyn UTR inh: inactive; IEC-6 cytotox: 22; KLF5 inh: inactive; IEC-6 cytotox cf: inactive

How did CC(C)(C)NC(=O)COC(=O)c1ccccc1Nc1ccc(SC(F)F)cc1 do in these assays?
Ba/F3 V617F tox: inactive; aSyn UTR inh: inactive; APP 5UTR inh: inactive; BaF3 tox: inactive; IEC-6 cytotox: 37.9; KLF5 inh: inactive; IEC-6 cytotox cf: 31.1

How did C=CCn1c(SCC(=O)c2cccs2)nc2sc(C)cc2c1=O do in these assays?
Ba/F3 V617F tox: inactive; aSyn UTR inh: inactive; APP 5UTR inh: inactive; BaF3 tox: inactive; IEC-6 cytotox: 66; KLF5 inh: inactive; IEC-6 cytotox cf: 44

How did CCOc1ccc(C(=O)NC(=S)Nc2cccc(S(=O)(=O)NC3=NCCC3)c2)cc1 do in these assays?
Ba/F3 V617F tox: 72; aSyn UTR inh: 111; APP 5UTR inh: 89; BaF3 tox: 79; IEC-6 cytotox: 65; KLF5 inh: inactive; IEC-6 cytotox cf: 46

How did Cc1cc(C(=O)NC2CCCc3c2cnn3-c2ccc(C)c(C)c2)n(C)n1 (configuration not stated) do in these assays?
aSyn UTR inh: inactive; IEC-6 cytotox: 38; KLF5 inh: inactive; IEC-6 cytotox cf: 27

What do the screens show for `CCc1ccc(OC)c(S(=O)(=O)Nc2ccc(Cc3ccncc3)cc2)c1`?
aSyn UTR inh: inactive; IEC-6 cytotox: 25; KLF5 inh: inactive; IEC-6 cytotox cf: inactive

How did Cc1cccc(C)c1NC1=C(Cl)C(=O)OC1OC(C)C (configuration not stated) do in these assays?
Ba/F3 V617F tox: inactive; aSyn UTR inh: inactive; APP 5UTR inh: inactive; BaF3 tox: inactive; IEC-6 cytotox: inactive; KLF5 inh: inactive

Results for Cc1c(C(=O)OC2CCCC2)[nH]c2c1C(=O)CC(c1ccco1)C2 (configuration not stated) ?
Ba/F3 V617F tox: 77; aSyn UTR inh: inactive; APP 5UTR inh: 94; BaF3 tox: 81; IEC-6 cytotox: 88; KLF5 inh: inactive; IEC-6 cytotox cf: 57

What do the screens show for `C1=Nc2c(NCc3ccccc3)ncnc2Oc2ccccc21`?
Ba/F3 V617F tox: inactive; aSyn UTR inh: inactive; APP 5UTR inh: inactive; BaF3 tox: inactive; IEC-6 cytotox: 26; KLF5 inh: inactive; IEC-6 cytotox cf: 24

How did N=c1c(C(=O)NCC2CCCO2)cc2c(=O)n3ccccc3nc2n1Cc1ccccc1Cl (configuration not stated) do in these assays?
aSyn UTR inh: inactive; IEC-6 cytotox: 30; KLF5 inh: inactive; IEC-6 cytotox cf: 24

Results for CCOC(=O)C(=NC(C)CC)NNc1cccc(C(F)(F)F)c1 (configuration not stated) ?
Ba/F3 V617F tox: inactive; aSyn UTR inh: inactive; APP 5UTR inh: inactive; BaF3 tox: inactive; IEC-6 cytotox: inactive; KLF5 inh: inactive

What do the screens show for `O=[N+]([O-])c1ccc(N/N=C/c2sc(N3CCOCC3)nc2-c2ccccc2)c(S(=O)(=O)Nc2ccccc2Cl)c1`?
Ba/F3 V617F tox: inactive; APP 5UTR inh: inactive; BaF3 tox: inactive; IEC-6 cytotox: inactive; KLF5 inh: inactive

How did CC(=O)N(C1=C(N2CCOCC2)C(=O)c2ccccc2C1=O)c1ccc(C(=O)O)cc1 do in these assays?
Ba/F3 V617F tox: inactive; aSyn UTR inh: inactive; BaF3 tox: inactive; IEC-6 cytotox: inactive; KLF5 inh: inactive

What do the screens show for `COC(=O)Nc1ccc(S(=O)(=O)N2c3ccccc3CCC2C)cc1` (configuration not stated)?
Ba/F3 V617F tox: 57; aSyn UTR inh: inactive; APP 5UTR inh: 61; BaF3 tox: 41; IEC-6 cytotox: 48; KLF5 inh: inactive; IEC-6 cytotox cf: 53

What do the screens show for `CCCCC(=O)Nc1cccc(NC(=O)c2cccnc2Cl)c1`?
Ba/F3 V617F tox: inactive; aSyn UTR inh: inactive; BaF3 tox: inactive; IEC-6 cytotox: inactive; KLF5 inh: inactive

Results for COc1ccc(NS(=O)(=O)c2cc(OC)ccc2NC(=O)c2cc(C)oc2C)cc1 ?
Ba/F3 V617F tox: 62; aSyn UTR inh: inactive; APP 5UTR inh: 54; BaF3 tox: 66; IEC-6 cytotox: 45; KLF5 inh: inactive; IEC-6 cytotox cf: 30

Results for O=C(N/N=C/c1ccc(O)cc1O)c1ccc(CN2C(=O)c3cccc4cccc2c34)cc1 ?
Ba/F3 V617F tox: inactive; aSyn UTR inh: 62; APP 5UTR inh: 60; BaF3 tox: inactive; IEC-6 cytotox: 34; KLF5 inh: inactive; IEC-6 cytotox cf: 52

How did Cc1cccc(-n2c3nc(=O)[nH]c(=O)c-3cc3cc([N+](=O)[O-])ccc32)c1 do in these assays?
Ba/F3 V617F tox: inactive; aSyn UTR inh: inactive; APP 5UTR inh: inactive; BaF3 tox: inactive; IEC-6 cytotox: inactive; KLF5 inh: inactive

Results for Cc1cc(C)c2c(n1)sc1c(-c3ccccc3)c(C#N)c(N)nc12 ?
Ba/F3 V617F tox: inactive; aSyn UTR inh: inactive; APP 5UTR inh: inactive; BaF3 tox: inactive; IEC-6 cytotox: inactive; KLF5 inh: inactive

Results for COc1ccc(NS(=O)(=O)c2ccc3ccccc3c2)c2ncccc12 ?
aSyn UTR inh: inactive; IEC-6 cytotox: 60.2; KLF5 inh: inactive; IEC-6 cytotox cf: 52.3

How did Cc1ccc2[nH]c(-c3ccccc3)cc(=O)c2c1 do in these assays?
Ba/F3 V617F tox: 85.7; aSyn UTR inh: 88.6; APP 5UTR inh: 91.0; BaF3 tox: 81.1; IEC-6 cytotox: 87.7; KLF5 inh: inactive; IEC-6 cytotox cf: 57.4

Results for CCOC(=O)C1(Cc2cccc(Cl)c2)CCCN(C(=O)CN2C(=O)CSC2=O)C1 (configuration not stated) ?
aSyn UTR inh: inactive; IEC-6 cytotox: inactive; KLF5 inh: inactive

What do the screens show for `CCN(CC)CCn1c2c(c(SCC(=O)Nc3cc(OC)cc(OC)c3)nc1=O)CCC2`?
aSyn UTR inh: inactive

What do the screens show for `COc1ccc2c(c1)C(=O)Cc1ccccc1O2`?
aSyn UTR inh: inactive

How did COc1ccccc1/C=C(\NC(=O)c1ccccc1)C(=O)NCc1ccco1 do in these assays?
aSyn UTR inh: inactive; IEC-6 cytotox: inactive; KLF5 inh: inactive

What do the screens show for `Cc1nc2ccccc2c(=O)n1NC(=O)c1cccc(Cl)c1`?
aSyn UTR inh: inactive; IEC-6 cytotox: inactive; KLF5 inh: inactive

What do the screens show for `COc1cccc(CN2C(=O)C3(C(C#N)=C(N)OC4=C3C(=O)CCC4)c3ccccc32)c1` (configuration not stated)?
Ba/F3 V617F tox: 72; aSyn UTR inh: 63; APP 5UTR inh: inactive; BaF3 tox: 89; IEC-6 cytotox: 59; KLF5 inh: inactive; IEC-6 cytotox cf: 54

How did CCN1CCN(c2nc(Nc3ccc(C)c(C)c3)nc(N)c2[N+](=O)[O-])CC1 do in these assays?
Ba/F3 V617F tox: inactive; aSyn UTR inh: inactive; APP 5UTR inh: inactive; BaF3 tox: inactive; IEC-6 cytotox: inactive; KLF5 inh: inactive

What do the screens show for `CCC(=O)N1CCCC(C(=O)c2ccc(-c3ccccc3)cc2)C1` (configuration not stated)?
aSyn UTR inh: inactive; IEC-6 cytotox: inactive; KLF5 inh: inactive
